Sampled rows, rich in hits. Any-hit rate of the full collection: about 3.8%.
Wnt act: activators of Wnt/beta-catenin signaling | Wnt/beta-catenin reporter cell assay, activator, plate reader | activation, % at 9.35 µM | 300,000 tested, 1.2% active | AID 743398; in the data active = activation above about 30%, passing the limit was not always enough; inconclusive = no clear call, values can overlap the other calls;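 also: 0% = neutral control wells and 100% = positive control wells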
esBAF inh: blocks esBAF chromatin remodeling in mouse ES cells; Bmi1-luciferase knock-in reporter, 24 h; 100% = twice the neutral-well signal; reporter increase, % at 12.5 µM; 350,000 tested, 2% active; AID 602393; in the data active = activation above about 40%; inconclusive = no clear call, values can overlap the other calls;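 also: 0% = median of the plate's neutral control wells and 100% = double that signal; a rise in the Bmi1 reporter signal indicates esBAF inhibition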
HSF1 activator: increases HSF-1 driven luciferase reporter signal; 300,000 tested, 1.7% active; activation, % at 9 µM; AID 504408; NIH3T3-HGL HSF-1 luciferase reporter, MG132, 8 h; 100% = twice DMSO control signal;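 active = mean replicate activation of at least 50% with a set share of replicates each reaching 50%; inconclusive = only one of those two conditions met; inactive = mean below 50% and too few replicates reaching it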;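 also: 0% = median of the neutral control wells and 100% = twice that signal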
MITF act: activators of MITF-driven TRPM1 promoter activity in SK-MEL-5 cells; activation, % at 12.5 µM; SK-MEL-5 TRPM1-promoter luciferase, 24 h; % of positive control, neutral wells = 0; AID 588334; 300,000 tested, 0.75% active;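 active = mean activation of at least 80% with every replicate also reaching 80%; inconclusive = mean reaches 80% but some replicate falls short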;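 also: 0% = neutral control wells and 100% = parthenolide positive control wells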
HSF1 inh: HSF1 inhibition. NIH3T3-HGL HSE-luciferase, MG132-induced, luminescence 8 h; hits give low values. activity change, negative = inhibition, % at 7.5 µM (by protocol). 300,000 tested, 0.77% active;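 active = more than half of replicate wells show activity change below -50%, luminescence cut by over half; inconclusive = some wells, but at most half, below -50%; inactive = no replicate well below -50%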;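 also: luciferase reports HSF-1 transcriptional activity via heat shock element; 0% = median of DMSO wells and -100% = zero luminescence signal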
The depositor's hits bear a star; ? = inconclusive; . = no result shown.

SMILES	Wnt act	esBAF inh	HSF1 activator	MITF act	HSF1 inh
COc1cccc2sc(Nc3nnc(-c4ccc(F)cc4)o3)nc12	-6.8	22.8	6.3	-14.2	4.5
CC(C)(CO)NC(=O)CCCOc1ccc(Cl)cc1Cl	.	47.9*	37.4	67.4	2.2
CCC(c1nnc(SCC(=O)N2CCOCC2)n1C1CCCCC1)N(C)C (stereo unspecified)	-0.2	3.4	12.6	6.9	-5.2
CCN(CC)CCN(C(=O)c1ccc2ncsc2c1)c1nc2cc3c(cc2s1)OCO3	21.5	54.5*	-26.2	18.8	-21.6
c1coc(-c2nc3nc4ccccc4nc3n2CC2CCCO2)c1 (stereo unspecified)	.	.	56.1*	2.8	14.8
COc1cccc(NC(=O)c2cc3cccc(OC)c3o/c2=N\O)c1	.	.	59.4*	.	18.5
O=C(/C=C/c1ccco1)NC(=S)Nc1nc(-c2ccc(Cl)cc2)cs1	1.9	.	63.3*	13.2	22.4
O=C(/C=C/c1ccco1)Oc1ccc(C(=S)N2CCOCC2)cc1	84.0*	.	3.6	1.2	3.9
Cc1ccc(NC(=O)c2ccc(OCC3CCCO3)cc2)c(C)c1 (stereo unspecified)	.	.	12.2	-99.1	7.8
Oc1cccc2ccc(/C=C/c3ccccc3Cl)nc12	20.8	17.9	-10.5	4.0	0.1
COCC(=O)N1C[C@@H]2[C@H](c3ccccc31)[C@@H](CO)N2Cc1ccccc1F	.	-7.6	.	.	.
COc1cccc(C#Cc2cnc3c(c2)C(=O)N([C@@H](C)CO)C[C@@H](C)[C@@H](CN(C)C(=O)C2CCC2)O3)c1	.	4.2	.	.	.
Cc1ccc(/C=N/NC(=O)c2cccs2)s1	.	50.2*	42.8	62.4	14.4
Cc1cc(C)n(S(=O)(=O)/C=C/c2ccccc2)n1	.	5.0	54.3*	.	53.5
C[C@@H]1CN([C@H](C)CO)C(=O)Cc2cc(NC(=O)CCN3CCOCC3)ccc2O[C@@H]1CN(C)C	.	10.5	.	.	.
O=S(=O)(NCCC(c1ccc(F)cc1)c1ccco1)c1ccccc1 (stereo unspecified)	.	.	-12.1	3.7	6.3
O=C(Cc1ccc(-c2ccccc2)cc1)Nc1ccccn1	26.0	42.6*	20.7	68.9	13.4
O=C(C[C@@H]1CC[C@@H](NC(=O)Nc2cccc(F)c2)[C@@H](CO)O1)NCC1CC1	.	2.1	.	.	.
O=c1cc(-c2ccc(O)c(-c3c(O)cc(O)c4c(=O)cc(-c5ccc(O)cc5)oc34)c2)oc2cc(O)cc(O)c12	-2.6	3.6	-22.5	3.0	-7.7
O=C(CCCOc1ccc(Cl)cc1)N1CCOCC1	10.4	29.4	5.2	.	17.6
COc1cccc(C=Cc2nccc3ccccc23)c1OC	58.9*	24.8	.	.	.
C[C@H](CO)N1C[C@H](C)[C@H](CN(C)C(=O)C2CCCCC2)OCCCC[C@H](C)Oc2ccc(NC(=O)CCC(F)(F)F)cc2C1=O	.	4.0	.	.	.
CCOC(=O)c1ccc2[nH]c(C)c(C)c2c1	.	58.5*	18.4	36.4	-1.3
O=C(Cn1cc2c(n1)CCCCC2)NC1CCCCCC1	5.2	47.1*	7.8	54.5	12.9
Cc1ccc2c(c1)c1cccc3c1n2CCN3CCC(N)=O	.	74.8*	-3.6	76.1	-6.1
SMILES	Wnt act	esBAF inh	HSF1 activator	MITF act	HSF1 inh
O=C(Nc1nnc(Cc2ccccc2)s1)Nc1ccccc1F	24.9	52.8*	4.5	55.7	8.5
O=C(/C=C/Nc1ccccc1F)c1ccc(Br)cc1	46.0*	.	38.7	32.3	10.1
Cc1cccc(NC(=O)Nc2cccc(C)n2)n1	.	12.6	20.3	42.1	3.0
O=C(NCC(=O)N1CCCCC1)c1sc2ccccc2c1Cl	44.9*	15.5	.	113.5*	.
COc1ccc(/C(N)=N/OC(=O)c2ccc(C)c([N+](=O)[O-])c2)cc1	.	69.7*	27.2	32.5	12.6
CC(C=NNC(=O)C(=O)NN=CC(C)=Cc1ccccc1)=Cc1ccccc1	.	32.5	.	56.3	.
COc1ccc(/C=N/NC(=O)c2ccc(N(C)S(=O)(=O)c3ccccc3)cc2)c(OC)c1	-5.2	-3.9	57.6*	-5.6	9.1
Cc1cc(N2CCOCC2)n2ncc(-c3ccccc3)c2n1	.	-56.4	-69.2	-9.1	-60.5*
Cc1ccc2[nH]c(=O)c(-c3nc4cc(C)ccn4c3NCc3ccco3)cc2c1	.	68.6*	-7.5	2.4	0.8
Nc1c(-c2ccccc2)cnc2cc(-c3ccccc3)nn12	55.7*	.	43.3	58.4	12.4
CCC(=O)Nc1ccc2c(c1)C(=O)N(C)C[C@H](OC)[C@@H](C)CN(Cc1ccccn1)[C@H](C)CO2	.	-6.8	.	.	.
COCc1cc(=O)[nH]c(SCCS(=O)(=O)c2ccc(Cl)cc2Cl)n1	-17.3	-10.0	78.4*	-6.7	88.3
O=C(Nc1nnc(Cc2ccccc2)s1)c1ccccc1	0.2	70.2*	30.2	.	13.7
CC(=O)c1ccc(Nc2nc(-c3cccnc3)cs2)cc1	4.2	51.5*	4.4	.	13.5
N=C1/C(=C/c2ccc(OCc3ccccc3)cc2)C(=O)N=C2SC(CC(=O)N3CCOCC3)=NN12	3.2	42.0*	19.3	35.2	17.0
O=C(C[C@@H]1C[C@H]2c3cc(NC(=O)NC4CCCC4)ccc3O[C@H]2[C@@H](CO)O1)NCc1ccncc1	.	6.1	.	.	.
Cc1ccc(S(=O)(=O)NCCC(=O)OC(C)C(=O)NC2CC2)cc1 (stereo unspecified)	1.2	-5.1	.	-1.1	.
CC(=O)c1c(C)[nH]c(C(=O)Nc2cc(C)ccc2C)c1C	1.6	0.5	-11.4	4.2	-4.1
COc1ccccc1S(=O)(=O)N[C@H]1C=C[C@@H](CC(=O)N2CCCCC2)O[C@H]1CO	.	0.5	.	.	.
COc1ccc(/C=C/C(=O)Nc2ccccc2C(F)(F)F)cc1	.	.	27.4	58.7	16.5
Cc1c(C(=O)Nc2ccc(Cl)cc2)c2ccccn2c1CCc1ccncc1	1.2	28.2	65.8*	16.3	37.4
O=C(Nc1ccc(F)cc1)N1CCc2ccccc2C1	57.5*	.	14.8	42.2	15.3
O=C(Nc1cccc(Cl)c1)N1CCOCC1	0.7	-10.2	-64.6	.	-54.9*
Cc1ccc(SCc2cn3ccccc3n2)cc1	32.6*	38.5	49.1	96.4*	34.8
C[C@H](CO)N1C[C@H](C)[C@@H](CN(C)C(=O)Cc2ccncc2)Oc2cc(C3=CCCC3)ccc2S1(=O)=O	.	-1.1	.	.	.
C[C@@H]1CCCCO[C@@H](CN(C)Cc2ccc3c(c2)OCO3)[C@@H](C)CN([C@@H](C)CO)C(=O)c2cc(NC(=O)c3ccncc3)ccc2O1	.	2.1	.	.	.
COc1ccc(NC(=O)N2CCCc3ccccc32)cc1	54.2*	41.0*	2.5	23.3	2.9
Cc1ccc(C)c(N2CCN(Cc3nnnn3C3CCCCC3)CC2)c1	-1.6	-0.2	14.1	-2.8	-5.0
CCOC(=O)c1ccc(NC(=O)CCSCCc2ccccn2)cc1	.	4.3	-3.8	85.9*	-15.2
Cc1ccc(S(=O)(=O)N[C@@H]2CC[C@H](CCNC(=O)C3CCCC3)O[C@H]2CO)cc1	.	0.0	.	.	.

Screening results from PubChem BioAssay.
